The list is not random: actives were taken first. Their share in the collection is about 7.1%.
SW480 rerep: A quantitative high throughput screen for small molecules that induce DNA re-replication in SW480 colon adenocarcinoma cells; Potency, µM (series often up to 46.1 µM), without a hit: top-dose re-replication activation, most hits filed as activators; hit rate 1.8% among 340,000; SW480 DNA re-replication, Hoechst DNA content imaging, 48 h; also: % of control where 0% means no effect; nearly all actives have a fitted effect of over 55% in size
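250 cells/well; 23 nL cpd via pin tool; 48 hr, 37 C, 5% CO2; Hoechst 40 min; imager read of total nuclear intensity, ex 405/em 500-530 nm.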
p53 reactivator: qHTS assay for re-activators of p53 using a Luc reporter; AID 504706, 2011; H1299 p53-A138V BP100-luciferase reporter, luminescence, 24 h; Potency, µM (top dose mostly 92.2 µM), without a hit: at the top dose activity change, positive = activation, hits mostly activators; hit rate 0.063% among 320,000; also: % of control where 0% means no effect; nearly all actives have a fitted effect of over 45% in size
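H1299 (p53-null), stable ts p53-A138V + BP100-Luc; 1000 cells/well, Opti-MEM/10% FBS; cpd 4 pt, 1:5; 24 h, 37 deg C, 5% CO2; detection reagent 10 min RT; luminescence.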
ELG1 DNA repair: qHTS screen for small molecules that inhibit ELG1-dependent DNA repair in human embryonic kidney (HEK293T) cells expressing luciferase-tagged ELG1. HEK293T ELG1-luciferase reporter, luminescence, 16 h; DNA damage induced by 5-fluorouridine. Potency, µM (titrated, usually from 46.1 µM), inactives show at the top dose activity change, negative = inhibition, usual class: inhibitors. hit rate 2.3% among 330,000; also: % is scaled to controls: 0 for no effect and ±100 for the full control effect; nearly all actives have a fitted effect of over 55% in size
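Overnight (16 hr) co-exposure of 2,000 cells/well to 5-fluorouridine and compound at 37 °C preceded detection. Luciferase was quantified via ONE-Glo luminescence; loss of signal denotes inhibition.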
MCF10A rereplic: A quantitative high throughput screen for small molecules that induce DNA re-replication in MCF 10a normal breast cells; MCF 10A DNA re-replication, Hoechst nuclear intensity, 48 h; Potency, µM (doses to about 46.1 µM), inactives show at the highest dose activity, positive = re-replication, most hits filed as activators; hit rate 2.9% among 350,000; also: % of control where 0% means no effect; nearly all actives have a fitted effect of over 50% in size
A-T KAP1 phos: qHTS Assay for Identifying a Potential Treatment of Ataxia-Telangiectasia; F2112 A-T fibroblasts, KAP-1 phosphorylation AlphaLISA; neocarzinostatin DNA damage 30 min before lysis; Potency, µM (doses to about 57.5 µM), for the others: at the highest dose activation, hits mostly activators; hit rate 0.19% among 320,000; AID 485349, 2010; also: % of control where 0% means no effect; nearly all actives have a fitted effect of over 45% in size
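hTERT-immortalized A-T patient fibroblasts (F2112), 500 cells/well in OPTI-MEM, 1% FBS, got compounds for 60 min, then NCS for 30 min at 37C. Lysates were then assayed for phospho-KAP-1 by AlphaLISA (anti-pKAP1 donor, anti-KAP1 acceptor beads), 6 hr at 25C.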
ELG1 genotoxic: qHTS screen for small molecules that induce genotoxicity in human embryonic kidney (HEK293T) cells expressing luciferase-tagged ELG1 | HEK293T ELG1-luciferase reporter, luminescence, 16 h | Potency, µM (doses to about 46 µM), without a hit: at the top dose activity change, positive = activation, actives largely listed as activators | hit rate 1.3% among 330,000 | AID 504466, 2011; also: % of control where 0% means no effect; nearly all actives have a fitted effect of over 60% in size
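Screening used a luciferase reporter fused to human ELG1 in HEK293T cells. Luminescence was read on a CCD plate imager after 16 hr exposure and 30 min ONE-Glo incubation.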
Starred values were filed as active, the others as inactive. Calls follow the shape of the dose curve; as a rule, active = well fitted curve in the direction sought with a large enough effect; inconclusive = small, poorly fitted or top-dose-only effect, or another doubt; inactive = no such curve, though single readings can be large; an effect the other way counts as inactive or inconclusive. Potency is read from the fitted curve at half-maximal effect.

For CCOc1cc2c(cc1O)CCC1C2CCC2(C)C(O)CCC12 (stereo unspecified) the results were SW480 rerep inconclusive and MCF10A rereplic 1.16µM*.
Screening Cc1ccc(CNC(=O)c2ccc(NS(=O)(=O)c3c(C)noc3C)cc2)cc1 returned SW480 rerep -5.7%, p53 reactivator -7.6%, ELG1 DNA repair 6.6%, MCF10A rereplic 3.7%, A-T KAP1 phos 1.7% and ELG1 genotoxic -0.6%.
`COc1ccc(S(=O)(=O)Nc2cccc3c2O[C@H](CN(C)C(=O)NC(C)C)[C@@H](C)CN([C@H](C)CO)C3=O)cc1` gave SW480 rerep 2.6%, p53 reactivator -2.9%, ELG1 DNA repair 25.9%, MCF10A rereplic -7.8%, A-T KAP1 phos 11.1% and ELG1 genotoxic 1.4%.
O=C1N=C2SCCN2/C1=C\c1ccc(Cl)cc1 was read as SW480 rerep 1.7%, p53 reactivator 5.6%, ELG1 DNA repair 19.6%, MCF10A rereplic 18.4µM*, A-T KAP1 phos -5.0% and ELG1 genotoxic -2.8%.
For CCOC(=O)[C@@H]1[C@H]2COc3ccccc3[C@@H]2N2C(=O)N(c3ccc(Cl)cc3)C(=O)[C@]12C the results were SW480 rerep -0.3%, ELG1 DNA repair 9.1%, MCF10A rereplic 0.9%, A-T KAP1 phos -0.1% and ELG1 genotoxic 0.8%.
Screening CC(C)Cc1nc2oc3c(Cl)ncnc3c2c2c1CCCC2 returned SW480 rerep 9.1%, p53 reactivator -7.6%, ELG1 DNA repair 5.6%, MCF10A rereplic 29.1µM*, A-T KAP1 phos 17.5% and ELG1 genotoxic 10.3%.
Screening O=S(=O)(Nc1ccc(-n2cnnn2)cc1)c1cccs1 returned SW480 rerep 2.3%, p53 reactivator -0.3%, ELG1 DNA repair inconclusive, MCF10A rereplic 2.5%, A-T KAP1 phos -7.8% and ELG1 genotoxic -3.8%.
For O=C(NCCOc1ccccc1F)c1cc([N+](=O)[O-])ccc1N1CCOCC1 the results were SW480 rerep 9.2µM*, p53 reactivator 0.8%, ELG1 DNA repair inconclusive, MCF10A rereplic inconclusive, A-T KAP1 phos 14.0% and ELG1 genotoxic -10.4%.
For COc1cc(-c2nnc(SCC(=O)N(Cc3ccccc3)C(C)(C)C)o2)cc(OC)c1OC the results were SW480 rerep 11.0%, p53 reactivator 2.4%, ELG1 DNA repair 20.6µM*, MCF10A rereplic 16.0%, A-T KAP1 phos 6.7% and ELG1 genotoxic -19.4%.
O=C(Nc1ccnn1C1CCN(Cc2ccc(C#CCCO)cc2)CC1)c1cccc(F)c1 was read as SW480 rerep 1.8%, p53 reactivator 11.2%, ELG1 DNA repair 1.4%, MCF10A rereplic 11.7%, A-T KAP1 phos 29.3% and ELG1 genotoxic -5.0%.
`CC(=O)c1ccc(NC(=O)c2cccs2)cc1` gave SW480 rerep -7.7%, p53 reactivator inconclusive, ELG1 DNA repair inconclusive, MCF10A rereplic -19.5% and ELG1 genotoxic 16.4µM*.
Cc1cc(=O)oc2cc(OCC3CC(c4ccc(Br)cc4)=NO3)ccc12 (stereo unspecified) was read as SW480 rerep inconclusive, p53 reactivator 9.9%, ELG1 DNA repair 9.8%, MCF10A rereplic 9.2µM*, A-T KAP1 phos 0.2% and ELG1 genotoxic -4.7%.
Screening CCOC(=O)C(C)Oc1cccc2c(=O)n(CC(=O)Nc3ccc4c(c3)OCCO4)ccc12 (stereo unspecified) returned SW480 rerep -5.7%, p53 reactivator 5.2%, ELG1 DNA repair inconclusive, MCF10A rereplic 0.5%, A-T KAP1 phos 18.5% and ELG1 genotoxic inconclusive.
COc1ccc(-c2nc(N)ncc2-c2ccc(OC)c(OC)c2)c(O)c1 was read as SW480 rerep inconclusive, p53 reactivator -1.1%, ELG1 DNA repair inconclusive, MCF10A rereplic 16.9%, A-T KAP1 phos -8.4% and ELG1 genotoxic 7.5%.
`Cc1ccc(Nc2nnc(SCC(=O)NC3CC3)s2)cc1` gave SW480 rerep 6.9%, p53 reactivator 18.3%, ELG1 DNA repair inconclusive, MCF10A rereplic 1.0%, A-T KAP1 phos 8.3% and ELG1 genotoxic 3.8%.
`O=c1cc(-c2ccccc2Cl)oc2ccc([N+](=O)[O-])c(O)c12` gave SW480 rerep 19.1%, p53 reactivator 1.2%, ELG1 DNA repair -2.8%, MCF10A rereplic 0.366µM*, A-T KAP1 phos -19.6% and ELG1 genotoxic 0.1%.
`c1ccc(Nc2nc(NCC3CCCO3)c3ccccc3n2)cc1` (stereo unspecified) gave SW480 rerep inconclusive, p53 reactivator 22.9%, ELG1 DNA repair inconclusive, MCF10A rereplic inconclusive, A-T KAP1 phos 4.8% and ELG1 genotoxic -10.4%.
Screening CCOC(=O)C1CCN(c2ccccc2CN2CCN(c3ccccc3OCC)CC2)CC1 returned SW480 rerep -10.5%, p53 reactivator 2.3%, ELG1 DNA repair 16.4µM*, MCF10A rereplic inconclusive, A-T KAP1 phos -2.9% and ELG1 genotoxic -22.3%.
Screening O=C(N=c1nc2ccccn2s1)c1ccccc1 returned SW480 rerep inconclusive, p53 reactivator inconclusive, ELG1 DNA repair inconclusive, MCF10A rereplic -14.8%, A-T KAP1 phos 29.1% and ELG1 genotoxic 0.13µM*.
COc1ccccc1C(=O)NCCNc1nc2cc(C)cc(C)c2cc1C#N was read as SW480 rerep 21.9%, p53 reactivator -8.9%, ELG1 DNA repair 9.2µM*, MCF10A rereplic inconclusive, A-T KAP1 phos 6.6% and ELG1 genotoxic -10.6%.
For Oc1ccc(CNCc2ccc3c(c2)OCO3)c2cccnc12 the results were A-T KAP1 phos -7.8%.
COCCCN1C(=O)c2[nH]nc(-c3ccccc3O)c2C1c1cccc(Cl)c1 (stereo unspecified) was read as SW480 rerep 16.4µM*, p53 reactivator -6.1%, ELG1 DNA repair inconclusive, MCF10A rereplic 14.6µM*, A-T KAP1 phos 29.0% and ELG1 genotoxic -4.8%.
Screening COC(=O)Nc1cc(C(=O)c2ccc(Cl)cc2Cl)c[nH]1 returned SW480 rerep -12.1%, p53 reactivator 5.5%, ELG1 DNA repair 12.0%, MCF10A rereplic -0.9%, A-T KAP1 phos -4.5% and ELG1 genotoxic 1.1%.
For CCCCOC(=O)CSc1nnc(-c2cc(OC)c(OC)c(OC)c2)o1 the results were SW480 rerep -13.7%, p53 reactivator 12.4%, ELG1 DNA repair -3.0%, MCF10A rereplic 22.5%, A-T KAP1 phos 0.6% and ELG1 genotoxic 2.1%.

Compound activity (PubChem BioAssay)
